Test results taken from article PMC7819943, “Rice protein-binding microarrays: a tool to detect cis-acting elements near promoter regions in rice”.
Whole data set: some 39,000 sequences, median “fluorescence intensity (a.u.)” near 4,300, cut for the highest 2% near 39,000. This excerpt belongs to a sample that is enriched for the highest values.

molecular target: T1, OsSMF1 (Oryza sativa, UniProt Q6ZLB0 1-436); assay: protein-binding microarray (RPBM); PBS, 2% BSA, 51.3 ng/ul salmon testes DNA, 50 uM zinc acetate, 200 nM TF, 25 C, 1 h; high values mean tight binding; conditions: protein: recombinant; tags: N-terminal polyhistidine and DsRed monomer fusion (pET32a); chain copies: 2; label: CyDye5-dUTP incorporated in the synthesized complementary strand; 3' TTTTT single-stranded linker to array surface; dsDNA, one strand shown
T1 sequence: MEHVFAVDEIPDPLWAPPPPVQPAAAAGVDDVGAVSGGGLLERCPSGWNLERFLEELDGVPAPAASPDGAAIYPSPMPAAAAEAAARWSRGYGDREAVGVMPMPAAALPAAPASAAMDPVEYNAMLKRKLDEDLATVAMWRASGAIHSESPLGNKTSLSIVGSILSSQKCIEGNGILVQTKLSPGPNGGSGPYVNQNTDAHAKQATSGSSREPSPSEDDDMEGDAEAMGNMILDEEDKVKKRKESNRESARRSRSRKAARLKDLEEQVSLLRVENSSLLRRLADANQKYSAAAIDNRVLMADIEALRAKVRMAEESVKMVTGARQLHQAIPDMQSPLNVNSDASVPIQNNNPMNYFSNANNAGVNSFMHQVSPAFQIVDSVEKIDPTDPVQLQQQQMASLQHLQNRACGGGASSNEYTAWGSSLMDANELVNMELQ
How it was run: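 A custom Agilent array was converted to double-stranded form by primer extension with Cy5-dUTP and blocked with 2% BSA. Protein at 200 nM in PBS with 2% BSA, salmon testes DNA and 50 µM zinc acetate was applied for 1 h at 25 °C, followed by washing. The proteins were polyhistidine–DsRed N-terminal fusions of transcription factors, expressed in E. coli BL21-CodonPlus and Ni–NTA-purified. The binding signal is per-feature fluorescence intensity (arbitrary units) from an Axon 4000B scanner.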

Row | Sequence | binding signal
1 | ACGCCGCTAGTTCTTTTCTCCAGAGCAATCTGGTCAGTTCCGGAGTCACCTAGTGCAG | 59900 fluorescence intensity (a.u.)
2 | GCTTGCTCGCCGGCGGTGTGGGAATGATGACTCCCAGCCCCGGAGTCACCTAGTGCAG | 4050 fluorescence intensity (a.u.)
3 | GGGCTCATCTTCACCGTTGTCATTCAGTTATTCACATAAGCGGAGTCACCTAGTGCAG | 3360 fluorescence intensity (a.u.)
4 | GAGGTACCGGCCGTACGCGCCGCGGAGGCGGACGTAGGGCCGGAGTCACCTAGTGCAG | 31200 fluorescence intensity (a.u.)
5 | AAGAAATCTCTTCATAGATCTCCTGATGAAAGAATTTAACCGGAGTCACCTAGTGCAG | 3730 fluorescence intensity (a.u.)
6 | AATTATGTTTTATAAGACGTTAGCATTTAAACTACAATCCCGGAGTCACCTAGTGCAG | 55600 fluorescence intensity (a.u.)
7 | CATTCCCTCCTCCTCCTCCTCCTCCTCCTGAATCCCTCCTCGGAGTCACCTAGTGCAG | 3380 fluorescence intensity (a.u.)
8 | ATGCATCTAAGCATATTAGCTATATACCACATCATTTTCACGGAGTCACCTAGTGCAG | 4780 fluorescence intensity (a.u.)
9 | ACATACATATATATATATATATATACATACATATATATATCGGAGTCACCTAGTGCAG | 3740 fluorescence intensity (a.u.)
10 | GAAATTTTCAGGGTGTTACATAGATCAACTGAATTCCTTACGGAGTCACCTAGTGCAG | 3550 fluorescence intensity (a.u.)
11 | TTCACACCCAGATAAATACAGCCTACTAGACCAATAGCCACGGAGTCACCTAGTGCAG | 40000 fluorescence intensity (a.u.)
12 | CGCGGCGGCGGCGGCGCGAAGGCACGTGGCACGGCGCCGCCGGAGTCACCTAGTGCAG | 3420 fluorescence intensity (a.u.)
13 | ATGTATTTTATGACAACAGAGTAAACAATGTGATATACATCGGAGTCACCTAGTGCAG | 3220 fluorescence intensity (a.u.)
14 | TATGTCAATACTGTATGCATATATTAACATAAAATATCTCCGGAGTCACCTAGTGCAG | 4760 fluorescence intensity (a.u.)
15 | GAATCCATCGACACGTTTCTTTCGTCAGAACAGTGTCCGTCGGAGTCACCTAGTGCAG | 3420 fluorescence intensity (a.u.)
16 | TGTCGGTACTTTCATACGTCATCTATGTATGAGTCGGTTTCGGAGTCACCTAGTGCAG | 10600 fluorescence intensity (a.u.)
17 | GATTCGTCTCGCGATTTCCATTCAAACTGTGCAATTAGTTCGGAGTCACCTAGTGCAG | 28000 fluorescence intensity (a.u.)
18 | AAACTGAAGGGTATTTTCACAAAATTTCCTTTTCTTTCTCCGGAGTCACCTAGTGCAG | 6620 fluorescence intensity (a.u.)
19 | TCTTATACTAAGATAATAAGATTATATCCTTGTCATCCAACGGAGTCACCTAGTGCAG | 4430 fluorescence intensity (a.u.)
20 | GATGGCTATCTGCCCGGGCAAAGTGTACCCTTTTACTGTTCGGAGTCACCTAGTGCAG | 30800 fluorescence intensity (a.u.)
21 | TTCAGGTGATGAGTCAATGGAGGAGGATGTCATGGAGATTCGGAGTCACCTAGTGCAG | 4750 fluorescence intensity (a.u.)
22 | CAGTCAGTCAGTAGGTTCCCAGAATTTTCTCCCTGCAAACCGGAGTCACCTAGTGCAG | 50200 fluorescence intensity (a.u.)
23 | TTGGGGAAAAGTTTTGAGTTTGATTGTCACATCGGATATACGGAGTCACCTAGTGCAG | 53000 fluorescence intensity (a.u.)
24 | GCGCCCTCCTCCTGCCACGTCGGTTCGCGTGCGCCACGGTCGGAGTCACCTAGTGCAG | 19500 fluorescence intensity (a.u.)
25 | CATTCTCCTTCTCTCTCGTACGGCTAGAGGTTGAAGACGACGGAGTCACCTAGTGCAG | 3760 fluorescence intensity (a.u.)
26 | CTGAAAAGTTGTGTGTGTATGACATGTTGATGTGATGGAACGGAGTCACCTAGTGCAG | 5180 fluorescence intensity (a.u.)
27 | ACTCCGGTTTTATCCGACGTGGCAGCTGACTCAGCATGGGCGGAGTCACCTAGTGCAG | 44300 fluorescence intensity (a.u.)

Row | Sequence | binding signal
28 | GTTTTGGCTGACGTGGCGCCTACGTGGTTTGTTTGACCTACGGAGTCACCTAGTGCAG | 37300 fluorescence intensity (a.u.)
29 | GAATAGTAACAATTAGTTTTGTGAATTTTGTGAAATACGCCGGAGTCACCTAGTGCAG | 52300 fluorescence intensity (a.u.)
30 | AATTGCTATGGTTACACCCGGCCGAAGCAAAGTCACCACTCGGAGTCACCTAGTGCAG | 3520 fluorescence intensity (a.u.)
31 | CGAGGCGGGGTGCACCTTCATGGTCAGTGGCCCGTGGTTCCGGAGTCACCTAGTGCAG | 4270 fluorescence intensity (a.u.)
32 | CAGATCGGCAGACCAGACCACGTGTACACCCAACACGAGGCGGAGTCACCTAGTGCAG | 8390 fluorescence intensity (a.u.)
33 | TTCCCGGTCTCTTATTATCCATATCATAAGTAAATTAGTTCGGAGTCACCTAGTGCAG | 7670 fluorescence intensity (a.u.)
34 | AATCTATATGTTATCGTCCTCCTCTTGCGTGTGGCTAGTTCGGAGTCACCTAGTGCAG | 3750 fluorescence intensity (a.u.)
35 | CCATTGATTGATTATCAGTGGGCGTAATCATCAGTCTAAACGGAGTCACCTAGTGCAG | 42100 fluorescence intensity (a.u.)
36 | TTAAATGAATCATTTTGTTCCTATTTCTAAAATAAACTATCGGAGTCACCTAGTGCAG | 3380 fluorescence intensity (a.u.)
37 | TACAACTACGGCCCTCCGCAGCCACAGGCGCCGCCGCCGCCGGAGTCACCTAGTGCAG | 3340 fluorescence intensity (a.u.)
38 | ACAGGAATATCTCTTCGAGGGATTAAAATTCACTCCCACTCGGAGTCACCTAGTGCAG | 50800 fluorescence intensity (a.u.)
39 | GCACCAGCCAGTCAGCCCACCATTTCAAACGCCACACTCACGGAGTCACCTAGTGCAG | 60800 fluorescence intensity (a.u.)
40 | CGGTGGTTTTGGCTGACGTGGCACCTATGTGGCAAATTTGCGGAGTCACCTAGTGCAG | 7870 fluorescence intensity (a.u.)
41 | TCCACATGCTAATTTGTGGTGTCAGATACCTGAATACTCCCGGAGTCACCTAGTGCAG | 41400 fluorescence intensity (a.u.)
42 | GGACACACACCCACACGCGCATCCATCCATCCATCCATCCCGGAGTCACCTAGTGCAG | 3220 fluorescence intensity (a.u.)
43 | ATTGCGCAGGCGCAGCAATATTGAATGGCCCAAATGCTAGCGGAGTCACCTAGTGCAG | 23800 fluorescence intensity (a.u.)
44 | CAAAAGCCTCGCCGCGCACCACCACCCAGCTCTCTCCACTCGGAGTCACCTAGTGCAG | 3640 fluorescence intensity (a.u.)
45 | GGCTGACGGCTGGTGAGAAGCCACGTCAGCATTTAATTCCCGGAGTCACCTAGTGCAG | 13100 fluorescence intensity (a.u.)
46 | TGGGTTGAATATGAGCTTGAATATTGGTGGAGTGATACATCGGAGTCACCTAGTGCAG | 3240 fluorescence intensity (a.u.)
47 | GATTCAAGGTTGAGAGGACCTAAGATGTCCAATGATGTGTCGGAGTCACCTAGTGCAG | 3470 fluorescence intensity (a.u.)
48 | ACACTCCAGCATAGTTAATGTTTACTGCTAGGAGGATTCACGGAGTCACCTAGTGCAG | 25600 fluorescence intensity (a.u.)
49 | TTCTCCCTCTACTATTGCTGACGCCACCAACGCCCATGTGCGGAGTCACCTAGTGCAG | 13500 fluorescence intensity (a.u.)
50 | GCCTCCACCTCGCTGCTGCTCCGCCAGCTAGTAGCCGCCACGGAGTCACCTAGTGCAG | 3350 fluorescence intensity (a.u.)
51 | GTTCCATTGGTTTGTAATAATGAAGCCTGCCTAGTGCTTTCGGAGTCACCTAGTGCAG | 32100 fluorescence intensity (a.u.)
52 | ATAACCGCCCTAATTTACTTTAGCATACGTGGAGTACAAGCGGAGTCACCTAGTGCAG | 6900 fluorescence intensity (a.u.)
53 | CGAAGACTAAGTCAACACCACCACGTAGTCGCCACATCAGCGGAGTCACCTAGTGCAG | 8880 fluorescence intensity (a.u.)
54 | CCGCCGCAGCCGCAGCCGGCCAAGCTGGGCGTCGGCGACACGGAGTCACCTAGTGCAG | 39700 fluorescence intensity (a.u.)
